# Hits are enriched below; roughly 2.4% of the tested compounds scored in any of these assays.
# PREPL inh: PREPL enzyme inhibitors, primary screen, biochemical, fluorescence polarization. recombinant PREPL, fluorescence polarization activity-based probe. inhibition, % at 5.96 µM. hit rate 0.68% among 320,000; in the data active = inhibition above about 43%;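 also: 0% = enzyme with DMSO and 100% = wells lacking enzyme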
# PP1 inh: PP1-alpha phosphatase inhibitors, primary screen, counter-screen for PP5 inhibitor project, biochemical, fluorescence, OMFP substrate, single point | AID 2235, 2010 | inhibition, % at 6.7 µM | Serine/threonine-protein phosphatase PP1-alpha catalytic subunit (Homo sapiens), P62136 | hit rate 0.9% among 320,000 | purified PP1alpha;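 active = inhibition above the mean inhibition of all tested compounds plus 3 SD, computed separately for each screening campaign, cut at about 15% in these data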
# NadD inh: inhibitors of S. aureus NadD, primary screen, biochemical, colorimetric, uHTS; Nicotinate-nucleotide adenylyltransferase NadD (Staphylococcus aureus N315); purified NadD enzyme, colorimetric absorbance read-out; inhibition, % at 20 µM; hit rate 0.78% among 360,000; in the data active = inhibition above about 26%
# PP5 primary: PP5 phosphatase inhibitors, primary screen, biochemical, fluorescence. purified PP5c, OMFP substrate fluorescence. hit rate 0.18% among 320,000. inhibition, % at 6.7 µM;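 active = inhibition above the campaign's mean inhibition across all tested compounds plus 3 SD, cut at about 9.5% in these data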;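 also: 0% = DMSO only and 100% = 100 µM cantharidin control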
# Target sequence (P53041 whole entry, looked up): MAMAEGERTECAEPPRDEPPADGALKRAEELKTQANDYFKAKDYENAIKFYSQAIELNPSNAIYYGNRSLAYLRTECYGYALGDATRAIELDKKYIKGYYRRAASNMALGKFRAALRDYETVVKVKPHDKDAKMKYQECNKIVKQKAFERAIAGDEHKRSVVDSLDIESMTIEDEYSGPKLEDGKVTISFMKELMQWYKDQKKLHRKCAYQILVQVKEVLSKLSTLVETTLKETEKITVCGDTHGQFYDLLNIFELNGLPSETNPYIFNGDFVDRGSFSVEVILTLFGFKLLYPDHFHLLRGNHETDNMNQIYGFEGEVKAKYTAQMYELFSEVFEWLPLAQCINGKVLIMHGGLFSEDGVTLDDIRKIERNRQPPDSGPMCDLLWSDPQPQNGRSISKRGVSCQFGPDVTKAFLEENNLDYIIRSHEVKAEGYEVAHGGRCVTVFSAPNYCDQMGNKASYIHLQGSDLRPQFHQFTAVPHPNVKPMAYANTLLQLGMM
# Rpn11 block: Rpn11 (PSMD14) deubiquitinase inhibitors, primary screen, biochemical, fluorescence polarization, uHTS. 26S proteasome non-ATPase regulatory subunit 14 (Homo sapiens), O00487. human 26S proteasome, Ub4-pepOG fluorescence polarization; 20S core pre-blocked with epoxomicin. inhibition, % at 20 µM. hit rate 0.59% among 360,000;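 active = inhibition at 20 µM, scaled to each plate's controls, above about 33%, limit read from the data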
# PP1 inh confirm: PP1 phosphatase inhibitors, confirmation, biochemical, fluorescence, OMFP substrate, triplicate | hit rate 52% among 1,900 | inhibition, % at 6.7 µM | shares compounds with PP1 inh | purified PP1alpha;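 active = mean PP1 inhibition above a set limit taken from the earlier primary screen, cut at about 15% in these data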
# PP5 counter: PP5 phosphatase inhibition by PP1 hits, confirmation, counter-screen for PP1 inhibitor project, biochemical, fluorescence, triplicate; shares compounds with PP1 inh; purified PP5c, OMFP fluorescence; inhibition, % at 6.7 µM; hit rate 4% among 1,900; AID 2360, 2010;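 active = mean PP5 inhibition over triplicate wells above about 9.5% taken from the earlier PP1 screen, limit read from the data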
# Numbers without * were called inactive; nt = no result shown.
SMILES,PREPL inh,PP1 inh,NadD inh,PP5 primary,Rpn11 block,PP1 inh confirm,PP5 counter
COc1ccc(Nc2c3c(nc4ccccc24)CCC3)cc1,36.5,3.0,-3.8,0.6,-18.5,nt,nt
Cc1ccccc1NC(=S)NCC1CCN(C(C)c2ccccc2)C1 (centres undefined),-6.2,25.0*,-7.9,-1.4,-2.4,-17.1,-5.0
Cc1csc2c(N3CCN(C(=O)Nc4ccc(OC(F)(F)F)cc4)CC3)ncnc12,-1.1,0.9,-5.1,2.2,-3.3,nt,nt
CCOc1ccc(NC(=O)C2CCCN2S(=O)(=O)c2ccc(OCC)cc2)cc1 (centres undefined),16.1,4.1,-10.7,2.4,-1.0,nt,nt
Cc1[nH][nH]c(=O)c1C(c1c(C)[nH][nH]c1=O)c1cn(Cc2ccc(Cl)c(Cl)c2)c2ccccc12,41.4,18.1*,37.3*,1.6,13.4,17.3*,24.2*
Cc1cccc(NC(=O)CNC(=O)c2sc3ccccc3c2Cl)n1,-4.5,22.4*,-2.3,-1.5,10.3,3.5,-3.5
Cc1nnc(NC(=O)c2cc(-c3ccco3)nc3ccccc23)s1,5.5,29.7*,14.5,-0.7,-3.6,5.9,-0.4
COc1cc(C(=O)Nc2cc(-c3ccccc3)[nH]n2)cc(OC)c1OC,7.2,19.8*,4.4,2.3,-1.4,17.4*,-3.3
Cc1ccc(C(=O)Nc2nnc(S(=O)(=O)N3CCCCCC3)s2)cc1,14.1,-0.4,3.5,0.5,-1.7,nt,nt
CC1(C(=O)NS(=O)(=O)C2CC2)CCCN(C(=O)c2ccc3ccccc3c2)C1 (centres undefined),nt,nt,6.1,nt,-3.1,nt,nt
CC[n+]1ccccc1/C=C1\Sc2ccc(C)cc2N1C,26.2,3.8,13.3,-0.9,2.8,nt,nt
CCN(CC)S(=O)(=O)c1cccc(NC(=O)COc2ccc(C#N)cc2OC)c1,2.9,-0.8,-2.0,9.0,-1.8,nt,nt
O=c1c2ccccc2c(C=Nc2cccc(S(=O)(=O)NC3=NCCCCC3)c2)c(O)n1Cc1ccccc1,3.0,19.1*,21.3,-1.2,11.0,6.9,-2.2
COc1ccc(-c2ccc(C(=O)Nc3cccc(N(C)C)c3)c3occc23)c(C)c1,nt,nt,7.8,nt,1.4,nt,nt
COc1ccc(CN2C(=O)c3cccnc3C2Nc2cc(Cl)ccc2OC)cc1 (centres undefined),10.9,27.0*,24.0,8.0,0.9,26.0*,-1.6
O=C(COC(=O)c1ccc[nH]c1=O)NCC12CC3CC(CC(C3)C1)C2,-1.8,-2.4,-3.7,-1.3,2.5,nt,nt
CCNC(=S)N/N=C/c1cccs1,-4.8,37.5*,5.5,-1.6,-0.1,-3.1,-4.7
CCC(C)Sc1cc(-c2nc3ccc(C)cn3c2NCc2ccccc2)ccc1OC (centres undefined),12.6,17.8*,26.4,5.3,-3.5,5.0,2.5
Cc1ccc(C)c(Cn2nnc3c(=O)[nH]c(C4CCN(S(=O)(=O)c5ccc(S(=O)(=O)NC6CC6)cc5)CC4)nc32)c1,-2.9,18.1*,26.0,5.2,2.8,15.3*,5.3
Cc1cccc(-n2c(-c3ccncc3)n[nH]c2=S)c1C,15.1,18.6*,3.6,-0.5,2.6,-3.8,-5.0
COc1ccccc1C(NC(C)=O)c1cc(Cl)c2cccnc2c1O (centres undefined),2.8,-1.9,6.3,-0.9,8.5,nt,nt
Cc1cc(/C=N/n2cnnc2)c(C)n1-c1ccc(OCc2ccc(F)cc2)cc1,16.0,19.1*,4.4,2.3,-5.6,10.0,1.2
O=C1c2cccc3cccc(c23)C(=O)N1CC1CCN(CC(O)COc2ccc3ccccc3c2)CC1 (centres undefined),-22.0,34.0*,25.5,-0.2,-4.4,-0.3,0.8
CC[C@H](C)/C=C(C)/C=C/c1cc2c(cn1)C(=O)[C@@](C)(OC(C)=O)C(O)=C2Cl,nt,nt,12.9,nt,-16.6,nt,nt
COc1cc(/C=N/Nc2nc3ccccc3s2)ccc1OC(=O)c1ccccc1F,33.2,-9.6,10.7,0.8,-6.8,nt,nt
SMILES,PREPL inh,PP1 inh,NadD inh,PP5 primary,Rpn11 block,PP1 inh confirm,PP5 counter
O=C(COc1ccccc1[N+](=O)[O-])N/N=C/C=C/c1ccco1,7.7,-0.7,7.1,3.7,1.1,nt,nt
O=c1c(C(c2ccccc2)c2c(O)sc3ccccc3c2=O)c(O)sc2ccccc12,-10.8,25.1*,-2.0,2.6,-4.1,31.2*,1.4
O=c1cc(-c2ccccc2)cc(-c2ccccc2)n1CCCO,13.8,19.1*,0.6,-9.7,-5.5,-4.2,-6.6
O=C(NC(C(=O)N/N=C/c1cc([N+](=O)[O-])ccc1O)c1n[nH]c(=O)c2ccccc12)c1ccccc1 (centres undefined),17.0,26.6*,19.5,3.8,3.5,17.9*,1.0
Cc1cc(C(=O)N2CCCC(Nc3ccc(C(C)C)cc3)C2)nn1C (centres undefined),11.3,47.3*,-3.7,-1.4,1.8,-2.1,-1.9
NS(=O)(=O)c1ccc(N/N=C/c2cn(-c3ccccc3)nc2-c2cccs2)cc1,15.4,-5.6,6.9,2.4,0.2,nt,nt
CCC[n+]1c2ccccc2cc2ccccc21,11.5,25.2*,8.3,-3.6,6.8,20.4*,0.9
COc1ccc(F)cc1S(=O)(=O)N1CC(C)CC(C)C1 (centres undefined),3.5,-2.6,-2.4,3.7,0.9,nt,nt
Cc1cccc(NC(=O)C(=O)NNC(=O)c2ccc(C(C)(C)C)cc2)c1,-5.6,21.3*,4.8,-2.5,7.6,9.8,-1.4
CC(C)c1ccc(/C=C2\SC(=O)N(CC(=O)NC3C=CS(=O)(=O)C3)C2=O)cc1 (centres undefined),14.6,28.4*,12.2,2.5,-13.9,32.5*,-3.1
Cc1ccc(NC(=O)C2C3CCC(O3)C2C(=O)O)cc1Cl (centres undefined),5.4,75.1*,2.0,74.8*,3.1,11.7,25.2*
Cc1nnc(NC(=O)c2ccc(S(=O)(=O)N3CCc4ccccc4C3)cc2)o1,10.6,24.1*,16.6,1.9,2.1,21.1*,-2.9
CC1CC1C(=O)N1CCN(S(=O)(=O)c2cc(C(F)(F)F)cc(C(F)(F)F)c2)CC1 (centres undefined),13.8,1.4,-3.0,3.6,5.0,nt,nt
COc1cnc(-c2ccccn2)nc1Sc1ccccc1Cl,22.3,46.6*,12.0,6.2,1.7,51.4*,6.3
Nc1nn2c(-c3ccccc3)cc(=O)[nH]c2c1N=Nc1ccc(O)cc1,36.1,28.2*,24.2,2.8,-39.8,20.2*,0.9
O=C(NCCc1c[nH]c2ccccc12)C(=O)NCC(c1ccco1)N1CCN(c2ccc(F)cc2)CC1 (centres undefined),15.6,2.9,2.9,2.3,12.0,nt,nt
COc1ccc(-n2c(COc3ccc(C)cc3)nnc2SCc2ccc(C#N)cc2)cc1,-19.5,2.6,0.4,3.0,4.1,nt,nt
COc1ccc(Oc2nc(-c3ccccn3)ncc2OC)cc1,19.6,21.5*,1.5,2.9,4.7,32.2*,3.1
